Compounds with a hit are over-represented: about 2.8% of the library has one in this group of screens.
PI5P4Ka inh: PI5P4K alpha (human) kinase inhibition. P48426. PI5P4Kalpha enzyme, ADP-Glo luminescence, 60 min; stronger effect = lower value. max response, %. 330,000 compounds, 1.2% hits. AID 652105; active means max response of -50% or lower; inconclusive means between -30% and -50%; inactive means -30% or higher; further: value at the top dose of about 77 µM; on the % scale 0 is the no-effect control and ±100 the full control effect
Target sequence (P48426 whole entry, looked up): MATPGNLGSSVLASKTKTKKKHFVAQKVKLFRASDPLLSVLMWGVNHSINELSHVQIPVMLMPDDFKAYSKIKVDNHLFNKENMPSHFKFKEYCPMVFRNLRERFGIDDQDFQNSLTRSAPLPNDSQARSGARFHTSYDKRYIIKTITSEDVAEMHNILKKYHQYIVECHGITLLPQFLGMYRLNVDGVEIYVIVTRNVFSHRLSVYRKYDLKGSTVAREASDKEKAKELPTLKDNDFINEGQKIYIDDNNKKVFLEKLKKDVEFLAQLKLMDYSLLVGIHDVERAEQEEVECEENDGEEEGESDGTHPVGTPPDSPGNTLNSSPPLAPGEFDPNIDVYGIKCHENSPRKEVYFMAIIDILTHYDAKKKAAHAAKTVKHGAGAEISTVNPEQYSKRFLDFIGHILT
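Single end-point luminescence (ADP-Glo) quantified ADP from PI5P4Kalpha turnover; ATP 5 microM final, 1 h at RT, 0.1% CHAPS and 0.28 mM EGTA in HEPES pH 7.4.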
POLB inh: blocks human DNA polymerase beta activity | Potency, µM (titrated, usually from 114 µM), without a hit: top-dose activity change, negative = inhibition, usual class: inhibitors | 340,000 compounds, 1.3% hits | Pol beta primer extension/strand displacement, fluorescence kinetic; further: potency means the concentration at half of the fitted maximal effect; on the % scale 0 is the no-effect control and ±100 the full control effect
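Human Pol beta at 10 nM; strand-displacement substrate 50 nM final. Compound exposure 15 min at room temperature before start, reaction 10 min at room temperature.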
Pol kappa inh-1: blocks human DNA polymerase kappa activity; Q9UBT6; purified Pol kappa, fluorescent DNA synthesis assay, 10 min; Potency, µM (doses to about 107 µM), without a hit: at the highest dose activity, negative = inhibition, most hits filed as inhibitors; 400,000 compounds, 0.53% hits; AID 588579; further: potency means the concentration at half of the fitted maximal effect; on the % scale 0 is the no-effect control and ±100 the full control effect
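Fluorescent qHTS in 1536-well format: enzyme (10 nM) and compound sat 15 min at room temperature before 50 nM substrate (final) was added. Signal taken at 0 and 10 min; no-enzyme buffer wells were negative controls.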
POLI inh: blocks human DNA polymerase iota activity; 390,000 compounds, 1% hits; AID 588590; Potency, µM (highest dose often 115 µM), inactives show at the top dose activity, negative = inhibition, actives largely listed as inhibitors; Pol iota fluorescent replication assay, 10 min; Q9UNA4; further: potency means the concentration at half of the fitted maximal effect
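Pol iota at 10 nM preincubated 15 min with compounds at room temperature; reaction started with fluorescent substrate, 50 nM final. Fluorescence read kinetically at 0 and 10 min; buffer-only wells as negative control.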
PI4K2A inh: blocks human PI4K2A kinase activity; purified PI4K2A, ADP-Glo luminescence, 1 h; stronger effect = lower value; activity change, negative = inhibition, % at 76.9 µM; 420,000 compounds, 0.13% hits; AID 1346378; in the data active means activity change below about -50%; inconclusive means mostly about -30% to -49%;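 further: -100% = wells without enzyme as full effect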
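ADP-Glo luminescence measured ADP generated by PI4K2A enzyme (4 ug/mL before mixing) with 1.2 mM PI substrate (pre-mix) and 300 microM ATP (pre-mix). Tris pH7.5 buffer with MgCl2, Triton X-100; 1 h reaction at ambient temperature.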
Pol eta inh-1: blocks human DNA polymerase eta activity; 390,000 compounds, 1.2% hits; Potency, µM (top dose mostly 114 µM), without a hit: top-dose activity change, negative = inhibition, most hits filed as inhibitors; recombinant Pol eta, fluorescent DNA replication assay; further: potency means the concentration at half of the fitted maximal effect; on the % scale 0 is the no-effect control and ±100 the full control effect
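Pol eta (10 nM) was preincubated with compounds for 15 min at room temperature, after which fluorescent replication substrate (50 nM final) was added to start the reaction. Fluorescence was read kinetically at 0 and 10 min.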
TbPGK inh: blocks T. brucei phosphoglycerate kinase; 500 compounds, 79% hits; AID 686980; Potency, µM (highest dose often 57.5 µM), without a hit: at the highest dose activity change, negative = inhibition, hits mostly inhibitors; shares compounds with Pol kappa inh-1; TbPGK coupled GAPDH assay, Kinase-Glo luminescence; further: potency means the concentration at half of the fitted maximal effect; on the % scale 0 is the no-effect control and ±100 the full control effect; nearly all actives have a fitted effect of over 65% in size
POLI cherry-pick: Confirm cherry-picked inhibitors of human polymerase iota | 1,500 compounds, 77% hits | AID 720496 | Pol iota primer extension, TAMRA/BHQ fluorescence | Potency, µM, usual class: inhibitors | shares compounds with Pol kappa inh-1; further: potency means the concentration at half of the fitted maximal effect
Pol kappa inh-2: confirmation of human DNA polymerase kappa inhibitors | shares compounds with Pol eta inh-1 | purified Pol-kappa, fluorescent strand-displacement substrate | Potency, µM, usual class: inhibitors | 920 compounds, 76% hits | AID 720501; further: potency means the concentration at half of the fitted maximal effect
Pol eta inh-2: confirmation of human DNA polymerase eta inhibitors; 2,600 compounds, 64% hits; Pol eta primer extension, TAMRA/BHQ fluorescence, 10 min; shares compounds with Pol eta inh-1; Potency, µM, actives largely listed as inhibitors; further: potency means the concentration at half of the fitted maximal effect
An asterisk follows results filed as active; ? = inconclusive; / = not tested or not shown; [ ] = another dose, or the depositor's remark. Unless noted, the call rests on the fitted dose curve; in most records, active means well fitted curve in the direction sought with a large enough effect; inconclusive means small, poorly fitted or top-dose-only effect, or another doubt; inactive means no such curve, though single readings can be large; an effect the other way counts as inactive or inconclusive.

SMILES	PI5P4Ka inh	POLB inh	Pol kappa inh-1	POLI inh	PI4K2A inh	Pol eta inh-1	POLI cherry-pick	others
CCOc1cccc(=O)c2c(C)n(CC(=O)c3ccccc3)c(C)c12	?	?	?	?	-27.4	-2.7%	/
Cc1cccc(CCNC(=O)C2CCN(c3ncnc4c3nc3n4CCCCC3)CC2)c1	/	2.8%	-6.5%	-15.4%	-4.2	11.8%	/
COc1cccc(-n2c(SCc3cc(=O)oc4cc(O)c(O)cc34)nc3ccccc3c2=O)c1	-61.0*	3.16µM*	31.6µM*	7.94µM*	-4.9	3.16µM*	7.52*	Pol eta inh-2=12*
O=C1C(c2ccccc2)=NCCN1C(c1ccc(F)cc1)c1nc2ccccc2[nH]1 (stereo not drawn)	-0.5	/	/	/	1.0	/	/
C[C@@H]1C(=O)N(S(=O)(=O)c2ccc([N+](=O)[O-])cc2)[C@H]1c1ccccc1	/	/	-5.5%	-24.4%	/	/	/
O=C1OC(c2cccs2)=N/C1=C/c1ccc(-c2cccc(C(=O)O)c2)o1	-70.2*	3.55µM*	44.7µM*	20µM*	-6.6	14.1µM*	37.7*	Pol eta inh-2=26.9*
O=C(/C=C/Nc1ccccc1Br)c1ccccn1	-3.5	5.0%	-5.0%	1.7%	?	-14.7%	/	TbPGK inh=?
CCn1c2ccccc2c2cc(NC(=O)c3coc(=O)c(Br)c3)ccc21	/	2.0%	/	/	/	/	/
COc1c(N2CCN(C(=S)NCc3ccccc3)C(C)C2)c(F)cc2c(=O)c(C(=O)O)cn(C3CC3)c12 (stereo not drawn)	-13.6	28.2µM*	?	15.8µM*	4.4	31.6µM*	53.2*
CCCCC(=O)Nc1sc2c(c1-c1nc3ccccc3s1)CCN(C(C)C)C2	/	/	/	/	/	/	?	Pol kappa inh-2=10.6*
CC(=O)Nc1ccc2nc3c(=O)[nH]c(=O)[nH]c3nc2c1	/	28.2µM*	28.2µM*	8.91µM*	/	/	11.9*	Pol kappa inh-2=2.38*;Pol eta inh-2=16.9*
Cc1cc(C)cc(OCC(=O)Nc2nc3c(s2)CC(C(C)(C)C)CC3)c1 (stereo not drawn)	/	?	-2.5%	22.0%	6.1	-4.2%	/
COc1ccc(/C=C/C(=O)NC(=S)Nc2cc([N+](=O)[O-])ccc2O)cc1OC	-24.9	17.8µM*	?	15.8µM*	-4.3	25.1µM*	75.2*	Pol eta inh-2=30.1*
O=C(NCc1ccccc1)C(c1cccc2ccccc12)n1c(=O)c(-c2ccco2)nc2ccccc21 (stereo not drawn)	?	/	/	/	-8.2	/	/
Cc1cccc(/C(N)=N/OC(=O)c2cccs2)c1	?	0.8%	-8.0%	7.5%	?	-12.4%	/	TbPGK inh=16.3µM*
O=C(O)c1ccc2nc(-c3cc4cccc(O)c4oc3=O)[nH]c2c1	/	8.91µM*	?	?	-53.6*	/	23.8*	Pol kappa inh-2=26.7*;Pol eta inh-2=21.3*
COc1ccccc1/C=C1\SC(=S)N(CCC(=O)Nc2ccc(C(=O)O)c(O)c2)C1=O	?	79.4µM*	-33.6%	?	-5.6	35.5µM*	/	Pol kappa inh-2=?;Pol eta inh-2=?
Cc1cc(N/N=C/c2ccc(O)cc2)nc(NS(=O)(=O)c2ccccc2)n1	-54.8*	17.8µM*	?	?	-7.3	20µM*	/	TbPGK inh=5.17µM*;Pol eta inh-2=?
CCOC(=O)C1CCN(C(=O)C(C)(C)NC(=O)Nc2ccc3c(c2)CCC3)CC1	/	/	/	/	-8.0	/	/
